PubChem BioAssay
Activity calls are given as the source filed them.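 How the source made its calls, unless noted: active means response below a set limit, under 55% cells CD8-positive and vesicle-bound, and CD8 cells' 90th-percentile brightness under 279; inactive means the rest.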

Experiments:
[1] = inhibitors of CD8+ T cell-vesicle binding, pilot screen, LFA-1/ICAM-1 modulator project, MLPCN validation set, flow cytometry (AID 2523); conditions: 2C mouse CD8+ T cells, at 7 µM, stronger effect = lower value; double positive events: measured here: CD8+/vesicle+ event percentage;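 on vesicle binding response: mean PE anti-B7-1 fluorescence of CD8+ cells relative to row control; 100% = QL9-loaded vesicles with DMSO vehicle in the same plate row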
[2] = biological target: Integrin beta-1 (Homo sapiens) + Integrin alpha-4 (Homo sapiens) (UniProt P13612+P05556); assay: inhibition of HUTS-21 binding to VLA-4, pilot screen, VLA-4 allosteric modulator project, U937 cells, HUTS-21 mAb, flow cytometry, validation set (AID 2674;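 active means inhibition above 50%, about 3 SD of the validation set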;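 further: antibody binding induced by the VLA-4 ligand LDV present at three times its Kd; 0% = LDV ligand with antibody and no compound and 100% = antibody without LDV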); conditions: HUTS-21 LIBS mAb binding, at 6.7 µM, stronger effect = higher value, binding induced by LDV ligand
[3] = superoxide lowering in aged yeast cells, pilot screen, validation compound set (AID 2706;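 active means superoxide response below 65% of plate, a cut near 3 SD across the whole screen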;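 further: yeast exposed to compound for one week at 30 degrees C before staining; 100% = mean of all compound wells on the same plate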); conditions: S. cerevisiae aging, superoxide DHE fluorescence; at 10 µM, stronger effect = lower value
[4] = biological target: Beta-adrenergic receptor kinase 1 (Homo sapiens) (UniProt P25098); assay: GRK2 binders displacing RNA aptamer, biochemical, validation, human GRK2, bead flow cytometry (AID 488806;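 active means aptamer binding inhibition above 30%, about 3 SD of noise from non-fluorescent compounds; inactive means inhibition at or below 30%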); conditions: bead-bound GRK2, FAM-aptamer displacement, at 10 µM, stronger effect = higher value
[5] = biological target: Beta-2 adrenergic receptor (Homo sapiens) (UniProt P07550); assay: beta2AR agonists driving receptor internalization, pilot screen, cell-based, FAP fluorogen, flow cytometry, validation set (AID 504459;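 active means percent response above 42, roughly 3 SD of non-fluorescent test compounds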;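 further: agonist-driven loss of surface beta2AR via internalization measured by FAP dye flow cytometry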); conditions: Am2.2-beta2AR cells, FAP surface receptor flow cytometry; at 10 µM; stronger effect = higher value
[6] = biological target: AP-2 complex subunit beta (Homo sapiens) (UniProt P63010); assay: inhibitors of arrestin peptide binding to AP2, pilot screen, biochemical, validation set, GST-AP2 beads, flow cytometry (AID 504541;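 active means inhibition above 54%, about 3 SD of non-fluorescent compounds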;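 further: AP2 carries R879A mutation and is captured from E. coli lysate; bead-bound FITC arrestin peptide fluorescence measuring arrestin peptide binding to AP2; 0% = DMSO wells and 100% = excess unlabeled arrestin peptide control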); conditions: FITC arrestin peptide, at 10 µM, stronger effect = higher value, AP2 beta2 appendage fragment, R879A mutant
[7] = yeast V-ATPase proton transport modulators, S. cerevisiae, pHLuorin, HTS validation (AID 504600; in the data active means response above about 15%;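 further: plate controls were DMSO for no effect and reference compound for full effect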); conditions: S. cerevisiae pHLuorin cytosolic pH, at 10 µM, stronger effect = higher value
[8] = system: anti-desmoglein-3 scFv antibody binding to human DSG3; assay: inhibitors of anti-DSG3 scFv binding to DSG3, pilot screen, biochemical, validation compound set, bead-based, flow cytometry (AID 588368;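 active means binding below the plate cutoff, the plate median minus 3 SD, with a reading above zero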;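 further: signal is the median channel fluorescence of bead-bound GFP antibody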); conditions: Protein G beads, DSG3-Fc, scFv-GFP binding, at 10 µM, stronger effect = lower value
[9] = inhibitors of fungal efflux pumps CDR1, CDR2, MDR1, pilot screen, validation compound set, multiplex, phenotypic (AID 588506;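 active means efflux inhibition above 0.42, the validation set average plus 4 SD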;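 further: Nile Red retained in cells so higher fluorescence means more efflux inhibition; 0 = negative control wells and 1 = enniatin B 25 µM full block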); conditions: S. cerevisiae pump-expressing triplex, Nile Red efflux flow cytometry; at 10 µM; stronger effect = higher value; the pumps come from Candida albicans
[10] = biological target: ATP-binding cassette sub-family B member 6 (Homo sapiens) (UniProt Q9NP58); assay: ABCB6 transporter inhibitors, pilot screen, K562-ABCB6 cells, flow cytometry, validation set (AID 588550;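 active means inhibition above the screen-wide mean plus 3 SD, about 51%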;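 further: 0% = DMSO wells and 100% = benzethonium chloride 70 µM positive control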); conditions: K562-ABCB6 porphyrin accumulation, 1 h, at 10 µM, stronger effect = higher value
[11] = promoters of myeloid differentiation in arrested cells, primary screen, cell-based, GFP/MAC1 double positive, flow cytometry, validation set (AID 588685;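 active means differentiation response of at least 50%, scaled between solvent and reference control, from cells with both markers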;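 further: compound exposure lasts four days before antibody staining and flow analysis; 0% = DMSO wells and 100% = 5 µM fulvestrant positive control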); conditions: ER-HoxA9 marrow cells, stronger effect = higher value, normalized: vehicle 0, fulvestrant 100

Sequence of AP-2 complex subunit beta (Homo sapiens) (P63010 whole entry, looked up, the tested form may be a part, one chain of several): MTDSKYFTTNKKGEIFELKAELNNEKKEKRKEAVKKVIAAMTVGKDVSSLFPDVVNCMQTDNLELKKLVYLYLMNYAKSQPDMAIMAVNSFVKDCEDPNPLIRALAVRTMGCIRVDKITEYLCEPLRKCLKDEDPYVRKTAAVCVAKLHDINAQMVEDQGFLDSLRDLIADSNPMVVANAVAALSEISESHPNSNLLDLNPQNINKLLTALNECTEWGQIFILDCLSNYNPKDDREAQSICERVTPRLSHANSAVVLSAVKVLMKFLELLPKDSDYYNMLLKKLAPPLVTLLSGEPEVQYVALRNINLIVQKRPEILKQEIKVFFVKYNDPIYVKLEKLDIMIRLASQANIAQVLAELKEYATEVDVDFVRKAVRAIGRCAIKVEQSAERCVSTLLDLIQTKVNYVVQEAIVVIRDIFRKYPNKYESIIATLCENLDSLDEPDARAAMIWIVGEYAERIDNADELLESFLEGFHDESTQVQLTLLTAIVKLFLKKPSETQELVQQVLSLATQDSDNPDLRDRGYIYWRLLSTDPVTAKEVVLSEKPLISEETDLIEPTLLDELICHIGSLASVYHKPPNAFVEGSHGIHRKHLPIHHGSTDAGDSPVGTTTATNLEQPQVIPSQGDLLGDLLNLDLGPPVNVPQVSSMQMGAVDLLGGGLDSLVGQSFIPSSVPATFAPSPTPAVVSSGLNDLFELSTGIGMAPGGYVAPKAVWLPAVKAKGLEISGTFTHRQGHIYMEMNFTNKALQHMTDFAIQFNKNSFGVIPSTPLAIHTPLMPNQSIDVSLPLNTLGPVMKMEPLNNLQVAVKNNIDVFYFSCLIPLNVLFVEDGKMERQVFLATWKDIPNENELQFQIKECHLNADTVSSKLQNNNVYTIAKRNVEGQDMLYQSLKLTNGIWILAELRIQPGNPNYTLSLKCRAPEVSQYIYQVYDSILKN
Sequence of Integrin beta-1 (Homo sapiens) + Integrin alpha-4 (Homo sapiens) (P05556 whole entry, looked up): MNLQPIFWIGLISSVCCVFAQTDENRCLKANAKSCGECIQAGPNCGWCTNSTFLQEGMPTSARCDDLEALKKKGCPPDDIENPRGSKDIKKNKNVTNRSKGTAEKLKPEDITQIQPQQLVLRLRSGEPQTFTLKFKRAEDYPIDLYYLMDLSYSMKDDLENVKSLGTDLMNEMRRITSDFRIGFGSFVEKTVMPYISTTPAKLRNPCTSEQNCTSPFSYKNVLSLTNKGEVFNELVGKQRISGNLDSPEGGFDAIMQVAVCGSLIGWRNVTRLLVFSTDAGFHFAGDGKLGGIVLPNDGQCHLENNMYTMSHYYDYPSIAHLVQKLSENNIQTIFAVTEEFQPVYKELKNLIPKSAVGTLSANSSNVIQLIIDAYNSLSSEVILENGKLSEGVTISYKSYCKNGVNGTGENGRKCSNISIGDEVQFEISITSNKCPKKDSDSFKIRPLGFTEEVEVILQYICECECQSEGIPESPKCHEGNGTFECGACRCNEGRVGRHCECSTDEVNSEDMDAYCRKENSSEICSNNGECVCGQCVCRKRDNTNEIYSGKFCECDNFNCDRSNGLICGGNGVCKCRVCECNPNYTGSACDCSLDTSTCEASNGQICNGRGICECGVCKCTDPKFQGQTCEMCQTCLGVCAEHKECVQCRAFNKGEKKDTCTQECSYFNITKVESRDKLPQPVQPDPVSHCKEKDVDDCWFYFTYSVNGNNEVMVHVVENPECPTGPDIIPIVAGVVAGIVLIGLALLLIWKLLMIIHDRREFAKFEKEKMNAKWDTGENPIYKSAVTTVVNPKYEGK
Sequence of Integrin beta-1 (Homo sapiens) + Integrin alpha-4 (Homo sapiens) (P13612 whole entry, looked up): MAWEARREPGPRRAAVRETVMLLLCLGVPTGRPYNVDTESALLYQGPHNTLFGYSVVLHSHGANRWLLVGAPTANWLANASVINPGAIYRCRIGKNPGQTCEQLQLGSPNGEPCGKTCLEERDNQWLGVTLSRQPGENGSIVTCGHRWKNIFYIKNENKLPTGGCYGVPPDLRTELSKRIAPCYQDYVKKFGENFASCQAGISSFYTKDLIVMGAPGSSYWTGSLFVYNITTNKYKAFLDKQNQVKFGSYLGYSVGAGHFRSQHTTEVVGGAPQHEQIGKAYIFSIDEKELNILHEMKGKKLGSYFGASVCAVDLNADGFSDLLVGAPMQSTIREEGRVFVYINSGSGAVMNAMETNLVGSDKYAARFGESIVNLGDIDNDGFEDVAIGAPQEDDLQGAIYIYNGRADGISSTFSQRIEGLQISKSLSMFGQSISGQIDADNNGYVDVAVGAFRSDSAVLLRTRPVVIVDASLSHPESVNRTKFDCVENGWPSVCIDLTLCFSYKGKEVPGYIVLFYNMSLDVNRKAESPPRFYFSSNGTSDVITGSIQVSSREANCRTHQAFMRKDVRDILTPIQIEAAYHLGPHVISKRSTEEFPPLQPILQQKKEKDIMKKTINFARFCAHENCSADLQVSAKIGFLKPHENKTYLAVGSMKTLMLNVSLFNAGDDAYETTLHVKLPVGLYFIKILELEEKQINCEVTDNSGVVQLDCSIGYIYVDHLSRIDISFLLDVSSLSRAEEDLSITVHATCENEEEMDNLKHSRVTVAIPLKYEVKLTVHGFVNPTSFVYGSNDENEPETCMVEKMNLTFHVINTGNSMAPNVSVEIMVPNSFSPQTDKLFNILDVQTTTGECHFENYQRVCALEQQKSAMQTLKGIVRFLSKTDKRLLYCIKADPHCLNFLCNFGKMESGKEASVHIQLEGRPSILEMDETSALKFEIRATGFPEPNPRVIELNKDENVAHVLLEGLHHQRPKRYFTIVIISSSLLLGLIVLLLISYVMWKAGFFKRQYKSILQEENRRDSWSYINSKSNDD
Sequence of ATP-binding cassette sub-family B member 6 (Homo sapiens) (Q9NP58 whole entry, looked up): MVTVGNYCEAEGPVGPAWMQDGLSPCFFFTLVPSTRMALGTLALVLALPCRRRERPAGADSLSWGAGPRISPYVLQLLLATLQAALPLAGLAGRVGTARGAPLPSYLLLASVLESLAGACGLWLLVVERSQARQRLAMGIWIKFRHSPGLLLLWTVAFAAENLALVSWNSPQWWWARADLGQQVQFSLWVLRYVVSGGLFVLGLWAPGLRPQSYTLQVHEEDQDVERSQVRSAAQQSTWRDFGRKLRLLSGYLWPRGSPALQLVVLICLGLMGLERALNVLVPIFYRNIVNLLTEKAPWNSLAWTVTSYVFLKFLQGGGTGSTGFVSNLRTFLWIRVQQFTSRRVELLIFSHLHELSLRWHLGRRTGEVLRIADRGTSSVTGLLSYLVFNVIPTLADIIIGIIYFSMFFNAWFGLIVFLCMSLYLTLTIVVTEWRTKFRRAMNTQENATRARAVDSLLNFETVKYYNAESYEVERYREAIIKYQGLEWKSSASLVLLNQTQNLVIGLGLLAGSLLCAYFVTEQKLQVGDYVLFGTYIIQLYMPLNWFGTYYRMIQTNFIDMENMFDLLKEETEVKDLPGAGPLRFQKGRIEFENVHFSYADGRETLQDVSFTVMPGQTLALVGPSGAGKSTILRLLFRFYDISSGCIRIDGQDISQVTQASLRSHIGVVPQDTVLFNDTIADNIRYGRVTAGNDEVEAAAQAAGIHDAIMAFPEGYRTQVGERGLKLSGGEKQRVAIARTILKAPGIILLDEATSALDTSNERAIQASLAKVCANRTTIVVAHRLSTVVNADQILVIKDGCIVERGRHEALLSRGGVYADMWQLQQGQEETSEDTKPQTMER
Sequence of Beta-2 adrenergic receptor (Homo sapiens) (P07550 whole entry, looked up): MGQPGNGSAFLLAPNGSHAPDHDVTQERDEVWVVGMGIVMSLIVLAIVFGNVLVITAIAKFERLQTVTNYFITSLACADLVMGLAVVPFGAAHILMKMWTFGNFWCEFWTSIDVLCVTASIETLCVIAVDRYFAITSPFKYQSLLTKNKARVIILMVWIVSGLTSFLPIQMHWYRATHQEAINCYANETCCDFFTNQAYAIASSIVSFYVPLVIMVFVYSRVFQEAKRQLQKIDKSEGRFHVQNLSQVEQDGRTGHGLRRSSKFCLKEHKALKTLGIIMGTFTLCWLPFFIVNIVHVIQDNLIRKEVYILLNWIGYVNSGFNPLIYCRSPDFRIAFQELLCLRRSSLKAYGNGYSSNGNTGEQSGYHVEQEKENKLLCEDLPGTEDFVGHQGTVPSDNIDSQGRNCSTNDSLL
Sequence of Beta-adrenergic receptor kinase 1 (Homo sapiens) (P25098 whole entry, looked up): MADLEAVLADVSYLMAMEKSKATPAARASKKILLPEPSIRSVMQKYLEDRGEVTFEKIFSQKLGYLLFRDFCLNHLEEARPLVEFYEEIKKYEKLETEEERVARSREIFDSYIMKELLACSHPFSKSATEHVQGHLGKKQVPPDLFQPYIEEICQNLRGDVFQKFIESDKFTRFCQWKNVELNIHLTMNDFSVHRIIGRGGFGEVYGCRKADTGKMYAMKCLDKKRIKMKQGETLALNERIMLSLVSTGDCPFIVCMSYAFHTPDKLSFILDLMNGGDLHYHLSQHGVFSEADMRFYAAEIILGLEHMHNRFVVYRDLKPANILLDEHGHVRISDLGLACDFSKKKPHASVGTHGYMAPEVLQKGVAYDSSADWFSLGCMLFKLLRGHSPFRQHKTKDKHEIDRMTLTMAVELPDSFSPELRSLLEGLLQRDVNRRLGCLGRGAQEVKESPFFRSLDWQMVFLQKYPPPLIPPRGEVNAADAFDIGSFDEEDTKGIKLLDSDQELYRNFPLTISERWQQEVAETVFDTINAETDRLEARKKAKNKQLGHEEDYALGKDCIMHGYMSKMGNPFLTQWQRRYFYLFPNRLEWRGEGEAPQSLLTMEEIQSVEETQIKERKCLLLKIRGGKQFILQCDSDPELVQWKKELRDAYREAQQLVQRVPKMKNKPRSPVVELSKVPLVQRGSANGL

Row | SMILES | double positive events [1] [%] | vesicle binding response [1] | inhibition [2] | superoxide response (% of plate) [3] | aptamer binding inhibition [4] | response [5] | inhibition [6] | response [7] | binding (% of control) [8] | efflux inhibition (fraction of control) [9] | inhibition [10] | differentiation response [11]
1 | Cc1ccc2c(c1)C(O)(CC(=O)/C=C/C=C/c1ccccc1)C(=O)N2 (stereo not given) | 63.9 | 759% (inactive) | -4.6% (inactive) | 111% (inactive) | 2% (inactive) | -0.9% (inactive) | 4.01% (inactive) | -1.15% (inactive) | 99% (inactive) | -0.26 (inactive) | -7% (inactive) | 2.2% (inactive)
2 | CNC[C@H](O)c1cccc(O)c1 | 61.2 | 124% (inactive) | -10.5% (inactive) | 96.3% (inactive) | 0% (inactive) | – | -4.38% (inactive) | 3.91% (inactive) | 102% (inactive) | 0.875 (active) | -8% (inactive) | 7.13% (inactive)
3 | O=c1ccc2ccccc2o1 | 62.3 | 162% (inactive) | -3.77% (inactive) | 95.1% (inactive) | -7% (inactive) | 0.92% (inactive) | 1.88% (inactive) | -9% (inactive) | 103% (inactive) | -0.02 (inactive) | -8% (inactive) | 2.74% (inactive)
4 | CCCCC[C@H](O)/C=C/[C@@H]1[C@@H](C/C=C\CCCC(=O)O)[C@@H](O)C[C@H]1O | 60.4 | 106% (inactive) | -49.3% (inactive) | 96.5% (inactive) | 1% (inactive) | -3.9% (inactive) | -12.4% (inactive) | -1.19% (inactive) | 98.8% (inactive) | 0.045 (inactive) | 1% (inactive) | -11.9% (inactive)
5 | Fc1cccc(Cc2noc(CN3CCN(c4cnccn4)CC3)n2)c1 | 56.6 | 45.8% (inactive) | -3.57% (inactive) | 108% (inactive) | -1% (inactive) | -4.45% (inactive) | 56.4% (active) | -3.37% (inactive) | 97.4% (inactive) | 0.11 (inactive) | 0% (inactive) | 41.3% (inactive)
6 | O=C(O)C[C@@H](O)C(=O)O | 56.6 | 193% (inactive) | 0.69% (inactive) | 104% (inactive) | 2% (inactive) | – | -10.9% (inactive) | -4.82% (inactive) | 102% (inactive) | -0.2 (inactive) | 4% (inactive) | 6.26% (inactive)
7 | O=C(CNC(=O)OCc1ccccc1)NC1CCCCCC1 | 55.1 | 201% (inactive) | 10% (inactive) | 90.8% (inactive) | 4% (inactive) | – | 1.41% (inactive) | 11.3% (inactive) | 99.1% (inactive) | -0.05 (inactive) | 12% (inactive) | 6.26% (inactive)
8 | CC1(C)Cc2nc3oc4c(NCc5ccccc5)ncnc4c3cc2CO1 | 49.8 | 183% (inactive) | 4.42% (inactive) | 95.3% (inactive) | -2% (inactive) | – | -8.27% (inactive) | -4.11% (inactive) | 105% (inactive) | -0.2 (inactive) | 5% (inactive) | 0% (inactive)
9 | CCNC(=O)c1sc2cc(C)ccc2c1Cl | 60.2 | 294% (inactive) | -10.5% (inactive) | 86.4% (inactive) | -2% (inactive) | – | -9.7% (inactive) | 0.2% (inactive) | 99.5% (inactive) | -0.16 (inactive) | 5% (inactive) | 1.41% (inactive)
10 | C[C@]12CCC(=O)C=C1CC[C@@H]1[C@@H]2CC[C@@]2(C)[C@H]1CC[C@]2(O)C(=O)CO | 54.2 | 143% (inactive) | 5.36% (inactive) | 96.8% (inactive) | 4% (inactive) | – | -3.62% (inactive) | 1.37% (inactive) | 96.2% (inactive) | -0.31 (inactive) | 4% (inactive) | -3.43% (inactive)
11 | COc1ccccc1C(=O)N=C1NC(=O)CC2C(=O)NCCN12 (stereo not given) | 63.2 | 245% (inactive) | 6.4% (inactive) | 100% (inactive) | 0% (inactive) | -0.52% (inactive) | 0.24% (inactive) | -0.05% (inactive) | 103% (inactive) | 0.08 (inactive) | 9% (inactive) | -8.8% (inactive)
12 | COc1ccc2[nH]c(C)c(CN3CCC(C)CC3)c(=O)c2c1 | 50.2 | 154% (inactive) | -14.2% (inactive) | 100% (inactive) | 2% (inactive) | – | -1.75% (inactive) | 4.29% (inactive) | 98.5% (inactive) | 0.1 (inactive) | 2% (inactive) | -5.05% (inactive)
13 | N=C1C(c2ccccc2)=C(O)CN1CCCO | 58.1 | 157% (inactive) | 2.3% (inactive) | 91.2% (inactive) | 3% (inactive) | -12.9% (inactive) | -7.8% (inactive) | -6.01% (inactive) | 93.8% (inactive) | -0.06 (inactive) | 12% (inactive) | -31.2% (inactive)
14 | Cc1csc(-c2coc3cc(O)cc(C)c3c2=O)n1 | 63.8 | 138% (inactive) | 2.3% (inactive) | 119% (inactive) | 2% (inactive) | 0.13% (inactive) | 13.4% (inactive) | -4.09% (inactive) | 97.4% (inactive) | -0.03 (inactive) | 17% (inactive) | 2.4% (inactive)
15 | CC(=O)/C=C/c1ccc(C)o1 | 62.2 | 175% (inactive) | 5.03% (inactive) | 95.6% (inactive) | -4% (inactive) | 14.7% (inactive) | 15.9% (inactive) | 0.22% (inactive) | 102% (inactive) | 0.51 (active) | 3% (inactive) | 28% (inactive)
16 | CN1[C@@H](CC(=O)c2ccccc2)CCC[C@H]1C[C@H](O)c1ccccc1 | 61.3 | 176% (inactive) | 6.4% (inactive) | 93.3% (inactive) | 4% (inactive) | 12.9% (inactive) | -9.53% (inactive) | 3.14% (inactive) | 103% (inactive) | -0.06 (inactive) | 3% (inactive) | -0.8% (inactive)
